In the library only some 1.8% were active in any assay of this set; here they are far more common.
PME-1 inh – PME-1 (human) inhibition | Q9Y570 | recombinant PME-1, FP-Rh probe fluorescence polarization | inhibition, % at 5.9 µM | hit rate 0.53% among 320,000 | AID 2130;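 active means inhibition above the campaign mean of all compounds plus 3 SD, cut at about 26% in these data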;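 further: competitive labeling of PME-1 active site by serine hydrolase directed probe; inhibitors block probe labeling so polarization falls and inhibition rises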
Fam108B counter – counter-screen for RBBP9 inhibitors: inhibitors of mouse Fam108B. recombinant Fam108B, FP-Rh probe fluorescence polarization. inhibition, % at 9.51 µM. hit rate 0.33% among 300,000. AID 1947;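 active means inhibition above the screen mean inhibition plus 3 SD, computed separately per campaign, cut at about 18% in these data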;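 further: inhibitors lower polarization as less probe binds the enzyme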
LYPLA2 counter – LYPLA2 (human) inhibition in PME1 counter-screen. O95372. recombinant LYPLA2, FP-Rh probe fluorescence polarization. inhibition, % at 5.9 µM. hit rate 0.38% among 320,000. AID 2177;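 active means inhibition above the screen-wide mean plus 3 SD, limit set per campaign, cut at about 26% in these data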
GSTO1 inh – blocks human GSTO1 in RBBP9 counter-screen | P78417 | recombinant GSTO1, activity-based probe fluorescence polarization | inhibition, % at 5.96 µM | hit rate 1.1% among 300,000 | AID 1974;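 active means inhibition above the campaign mean inhibition plus 3 SD, cut at about 35% in these data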
PAD4 inh – blocks human protein arginine deiminase 4 | AID 485272 | hit rate 0.41% among 330,000 | Q9UM07 | inhibition, % at 6.36 µM | recombinant PAD4, RCA probe fluorescence polarization;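 active means percent inhibition above a cutoff equal to the mean of all tested compounds plus 3 SD, cut at about 15% in these data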
Target sequence (Q9UM07 whole entry, looked up): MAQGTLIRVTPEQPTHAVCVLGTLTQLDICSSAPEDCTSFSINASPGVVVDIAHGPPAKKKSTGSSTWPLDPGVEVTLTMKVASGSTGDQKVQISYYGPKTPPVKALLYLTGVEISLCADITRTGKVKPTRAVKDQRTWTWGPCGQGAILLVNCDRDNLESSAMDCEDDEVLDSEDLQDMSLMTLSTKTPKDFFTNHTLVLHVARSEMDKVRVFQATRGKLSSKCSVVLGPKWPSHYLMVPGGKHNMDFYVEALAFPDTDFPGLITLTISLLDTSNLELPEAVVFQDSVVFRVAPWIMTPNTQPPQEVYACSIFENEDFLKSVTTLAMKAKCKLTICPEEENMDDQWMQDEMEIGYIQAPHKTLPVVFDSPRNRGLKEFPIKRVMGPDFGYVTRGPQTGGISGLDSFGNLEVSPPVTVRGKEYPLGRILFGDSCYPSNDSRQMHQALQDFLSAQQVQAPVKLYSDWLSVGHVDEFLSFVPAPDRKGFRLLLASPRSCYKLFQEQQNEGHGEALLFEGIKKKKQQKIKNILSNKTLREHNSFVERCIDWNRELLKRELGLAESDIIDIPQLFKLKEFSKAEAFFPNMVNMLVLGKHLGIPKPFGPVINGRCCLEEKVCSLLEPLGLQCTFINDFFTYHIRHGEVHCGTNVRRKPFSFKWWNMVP
LYPLA1 counter – LYPLA1 (human) inhibition in PME1 counter-screen; O75608; recombinant LYPLA1, FP-Rh probe fluorescence polarization; inhibition, % at 5.9 µM; hit rate 0.16% among 320,000; AID 2174;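 active means inhibition above the mean of all tested compounds plus 3 SD, set per campaign, cut at about 14% in these data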;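 further: inhibitors block serine hydrolase probe labeling of LYPLA1 so polarization falls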
GSTO1 inh conf – confirmation of human GSTO1 inhibitors; shares compounds with GSTO1 inh; recombinant GSTO1, probe fluorescence polarization; inhibition, % at 5.96 µM; hit rate 54% among 2,400; AID 2176;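 active means inhibition above the primary screen's cutoff, its mean inhibition plus 3 SD, cut at about 35% in these data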;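 further: loss of polarization as inhibitors block binding of rhodamine sulfonate ester activity probe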
GSTO1 ABPP inh – GSTO1 (human) inhibition by gel ABPP; hit rate 30% among 130; inhibition, % at 1 µM; recombinant GSTO1, gel ABPP SE-Rh probe fluorescence; shares compounds with GSTO1 inh; AID 463110;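 active means inhibition of the enzyme GSTO1 above about 75%, limit read from the data; inactive means inhibition below that limit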
LYPLA2 confirm – counter-screen for PME1 inhibitors: confirmation of human LYPLA2 inhibitors | inhibition, % at 5.9 µM | recombinant LYPLA2, FP-Rh probe fluorescence polarization | hit rate 72% among 1,100 | shares compounds with LYPLA2 counter;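 active means mean inhibition across replicates above the hit cutoff set in the primary screen, cut at about 26% in these data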;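 further: blocked labeling of the enzyme by serine hydrolase FP-Rh probe lowers polarization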
PAD4 FP conf – confirmation of human PAD4 inhibitors | hit rate 28% among 1,200 | AID 488796 | inhibition, % at 6.36 µM | recombinant PAD4, RCA probe fluorescence polarization | shares compounds with PAD4 inh;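 active means mean inhibition across replicates above the hit cutoff set by the earlier primary screen, cut at about 15% in these data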;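 further: inhibitors block active-site labeling by the probe so polarization falls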
Large screens that a line does not name were inactive (follow-up assays come after a bar, where shown).

CC1=NN(c2ccccc2)C(=O)/C1=C\c1cn(CCC#N)nc1-c1ccc(Cl)cc1	GSTO1 inh 53, PAD4 inh 19 | GSTO1 inh conf inactive | PAD4 FP conf inactive
COc1cc2c(cc1OC)C(c1ccccc1Cl)N(C)CC2 (centres undefined)	none
CC(=O)C[C@@H](O)CC(=O)[C@@H]1OC(=O)[C@@H](C)C/C=C\Cc2ccccc21	none (no result: PME-1 inh, Fam108B counter, LYPLA2 counter, GSTO1 inh, LYPLA1 counter)
COc1ccccc1/C=C1/C(=O)N(c2ccccc2)N=C1C	GSTO1 inh 46, PAD4 inh 48 | GSTO1 inh conf inactive | PAD4 FP conf inactive
Cc1cc(C)c(C)c(S(=O)(=O)N2CCN(C(=O)C3CCC3)CC2)c1C	none
S=C(Nc1ccc2nsnc2c1)N1CCCCCC1	GSTO1 inh 77, PAD4 inh 50 | GSTO1 inh conf 79 | PAD4 FP conf inactive
O=C(O)/C=C/C(=O)Nc1ccc(O)cc1	GSTO1 inh 59, PAD4 inh 60 | GSTO1 inh conf inactive | PAD4 FP conf inactive
CC(=O)Nc1ccc2nc(CN3CCN(Cc4ccc(F)cc4)C(CCO)C3)ccc2c1 (centres undefined)	none
COc1cccc(N2CCN(C(=O)C3CCC(=O)N(C4CCCCCC4)C3)CC2)c1 (centres undefined)	none
COc1cccc(C(C[N+](=O)[O-])c2c(C)[nH]n(-c3ccccc3)c2=O)c1 (centres undefined)	GSTO1 inh 81, PAD4 inh 35 | GSTO1 inh conf inactive | PAD4 FP conf inactive
O=C(O)CC1S/C(=N/N=C/c2ccc(-c3ccccc3[N+](=O)[O-])o2)NC1=O (centres undefined)	GSTO1 inh 62, PAD4 inh 20 | GSTO1 inh conf inactive | PAD4 FP conf inactive
CC(=O)N(C1=C(N2CCOCC2)C(=O)c2ccccc2C1=O)c1ccc(C(=O)O)cc1	GSTO1 inh 61, PAD4 inh 17 | GSTO1 inh conf 55 | PAD4 FP conf inactive
O=C(COC(=O)CC1SC(N2CCCC2)=NC1=O)Nc1c(F)c(F)c(F)c(F)c1F (centres undefined)	none (no result: Fam108B counter, GSTO1 inh)
C#CCOc1ccc(/C=C2/C(=O)N(c3cccc(C(=O)O)c3)N=C2C)cc1OC	GSTO1 inh 70, PAD4 inh 39 | GSTO1 inh conf inactive | PAD4 FP conf inactive
C=CCOc1c(Cl)cc(CNc2ccc(N(C)C)cc2)cc1OC	GSTO1 inh 77, PAD4 inh 25 | GSTO1 inh conf inactive | PAD4 FP conf inactive
O=[N+]([O-])c1cc(Br)c(O)c(C=Nc2ccc(N3CCOCC3)cc2)c1	GSTO1 inh 72, PAD4 inh 54 | GSTO1 inh conf inactive | PAD4 FP conf inactive
O=S(=O)(Nc1cc(Sc2cccc3cccnc23)c(O)c2ccccc12)c1ccc(F)cc1	GSTO1 inh 57, PAD4 inh 29 | GSTO1 inh conf inactive | PAD4 FP conf inactive
Cc1ccc(-c2cc[n+](Cc3ccccc3)cc2)cc1	none
Cc1[nH]n(-c2ccccc2)c(=O)c1C(c1cccc([N+](=O)[O-])c1)c1c(C)[nH]n(-c2ccccc2)c1=O	GSTO1 inh 52, PAD4 inh 30 | GSTO1 inh conf inactive | PAD4 FP conf inactive
CC(=O)n1cc(N(C(=O)CCl)c2ccc(Cl)cc2)c2ccccc21	GSTO1 inh 82, PAD4 inh 20 | GSTO1 inh conf 84 | GSTO1 ABPP inh 82 | PAD4 FP conf 51
CS(=O)(=O)Cc1ccc(C(=O)Nc2cccc(-c3nc4ccccc4[nH]3)c2)cc1	none
O=C1CC2(CCN(C(=O)c3ccc(F)c(F)c3)CC2)Oc2ccccc21	none
CC(C)CCn1c(N)c(S(=O)(=O)c2cccs2)c2nc3ccccc3nc21	GSTO1 inh 57, PAD4 inh 63 | GSTO1 inh conf inactive | PAD4 FP conf inactive
CC(=O)Nc1ccc(Sc2ccccc2C(=O)O)cc1	none
CC1=NN(c2ccc(C)cc2)C(=O)/C1=C\c1ccc(Br)s1	GSTO1 inh 40, PAD4 inh 21 | GSTO1 inh conf inactive | PAD4 FP conf 40
COc1ccc(OCC(=O)NNC(=O)c2ccccc2OCc2c(C)noc2C)cc1	none
C(=Nc1cccc2c(N=Cc3ccco3)cccc12)c1ccco1	GSTO1 inh 40, PAD4 inh 62 | GSTO1 inh conf inactive | PAD4 FP conf inactive
COc1cc(C(C[N+](=O)[O-])c2c(C)cc3ccccn23)ccc1O (centres undefined)	GSTO1 inh 39, PAD4 inh 60 | GSTO1 inh conf inactive | PAD4 FP conf inactive
O=S(=O)(/N=C/c1ccccc1O)c1cccs1	none
O=C(N/N=C\c1ccc(-c2ccccc2[N+](=O)[O-])o1)C1COc2ccccc2O1 (centres undefined)	GSTO1 inh 66, PAD4 inh 29 | GSTO1 inh conf 47 | PAD4 FP conf inactive
CN(C)c1ccc(C=Nc2ccc(N(C)C)cc2)cc1	GSTO1 inh 78, PAD4 inh 32 | GSTO1 inh conf inactive | PAD4 FP conf inactive
COc1ccc(CCn2c(N)c(C#N)c3nc4ccccc4nc32)cc1OC	PME-1 inh 34, GSTO1 inh 57, PAD4 inh 24 | GSTO1 inh conf inactive | PAD4 FP conf inactive
CCNc1ccc(Br)cc(C(=O)/C=C/c2ccc(Cl)cc2)c1=O	none
Cc1ccc2c(=O)n3c(nc2c1)C(Cc1ccccc1)NC(=O)c1cc(Cl)ccc1-3 (centres undefined)	none (no result: PME-1 inh, Fam108B counter, LYPLA2 counter, GSTO1 inh, LYPLA1 counter)
CC(=O)N1CCN(C(=O)c2ccc(C)c(S(=O)(=O)N3CCCCC3)c2)CC1	none (no result: PME-1 inh, Fam108B counter, LYPLA2 counter, GSTO1 inh, LYPLA1 counter)
CSC1=NNC(c2ccc(C(C)(C)C)cc2)=NN1	none
O=C1c2ccccc2C(=O)c2[nH]c(=O)[nH]c21	GSTO1 inh 64, PAD4 inh 17 | GSTO1 inh conf 62 | PAD4 FP conf inactive
COc1ccc(S(=O)(=O)Nc2cc(SCC(=O)O)c(O)c3ccccc23)cc1	LYPLA2 counter 28, GSTO1 inh 81, PAD4 inh 35 | GSTO1 inh conf 54 | LYPLA2 confirm 28 | PAD4 FP conf inactive
CCOC(=O)Cc1csc(NC(=O)CN2CCN(c3ccccc3)CC2)n1	none
Cc1ccc(OC(C)C(=O)Nc2ncc(Cl)cc2Cl)c([N+](=O)[O-])n1 (centres undefined)	none (no result: PME-1 inh, Fam108B counter, LYPLA2 counter, GSTO1 inh, LYPLA1 counter)
O=C(CNC(=O)c1ccc(Cl)cc1Cl)OCCOc1ccccc1F	none (no result: PME-1 inh, Fam108B counter, LYPLA2 counter, GSTO1 inh, LYPLA1 counter)
CCN1c2ccccc2N(C)C1(C)c1ccccc1 (centres undefined)	GSTO1 inh 55, PAD4 inh 20 | GSTO1 inh conf 37 | PAD4 FP conf inactive
O=C(OCC(=O)N1CCCC1=O)c1ccc(Cl)cc1[N+](=O)[O-]	none
C[C@@H]1O[C@@H](O[C@H]2[C@H](Oc3cc(O)c4c(c3)OC(c3ccc(O)cc3)CC4=O)O[C@H](CO)[C@@H](O)[C@@H]2O)[C@H](O)[C@H](O)[C@H]1O (some centres undefined)	none
